# Assay results taken from PubChem BioAssay (NCI).
# This is part of a sample that, as a whole, favours compounds with a hit. Of some 79,000 tested, about 15% had one in any assay. A number with no mark means an inactive call. Activity calls are given as the source filed them. No stated cut-off is given here; in the data, active means growth inhibition above about 70%; inactive means the rest.
# What was measured:
# [1] = NCI Yeast Anticancer Drug Screen. Data for the rad50 strain (AID 155);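 further: 0% = growth of vehicle-only cultures of the same strain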; details: S. cerevisiae rad50 strain growth inhibition; at 50.0 µM; hits give high values
# Outline: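 Genetically altered yeast (DNA repair pathway); compound treatment; growth inhibition vs vehicle ctrl.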
# [2] = NCI Yeast Anticancer Drug Screen. Data for the mec2-1 strain (AID 157); details: S. cerevisiae mec2-1 strain, at 50.0 µM, hits give high values
# Outline: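 Each compound was tested on mec2-1 yeast, a strain altered in DNA damage repair or cell cycle control. Growth inhibition is reported relative to vehicle.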
# [3] = NCI Yeast Anticancer Drug Screen. Data for the sgs1 mgt1 strain (AID 161);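 further: 0% = growth of cultures given vehicle only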; details: S. cerevisiae sgs1 mgt1 strain, at 50.0 µM, hits give high values
# Outline: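 Inhibition of yeast growth, normalised to vehicle-treated controls, is reported for a strain bearing genetic alterations in DNA damage repair.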
# [4] = NCI Yeast Anticancer Drug Screen. Data for the cln2 rad14 strain (AID 165);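 further: 0% = growth equal to vehicle treated cultures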; details: S. cerevisiae cln2 rad14 strain, at 50.0 µM, hits give high values
# Outline: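 Test compounds were added to cln2 rad14 yeast cultures; inhibition of growth was then determined by comparison with vehicle treatment.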
# [5] = NCI Yeast Anticancer Drug Screen. Data for the bub3 strain (AID 167); details: S. cerevisiae bub3 mutant strain, at 50.0 µM, hits give high values
# Outline: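 Yeast carrying a defined mutation is treated with each compound, and growth is compared with that of vehicle-exposed cells to give inhibition.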
# [6] = NCI Yeast Anticancer Drug Screen. Data for the mlh1 rad18 strain (AID 175); details: S. cerevisiae mlh1 rad18 strain growth inhibition; at 50.0 µM; hits give high values
# Outline: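 Inhibition values reflect reduced growth of mutant yeast versus vehicle-treated controls following compound exposure; the mutations affect DNA damage repair.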
Structure (SMILES),growth inhibition [1],growth inhibition [2],growth inhibition [3],growth inhibition [4],growth inhibition [5],growth inhibition [6]
CNC(=O)C(C)Oc1ccc(OCC2CCCCC2)cc1 (stereo unspecified),-0.8%,-44.2%,-14.4%,-35.5%,-46.9%,-55.6%
CCC1=C(C)/C(=C/c2[nH]c(C)cc2C)N=C1C,5.5%,0.95%,3.65%,-54.6%,0.25%,12.2%
Nc1nc(-c2ccccc2)nc(-c2ccccc2)n1,-2.95%,-7.05%,-8.4%,-14.2%,-21.7%,-16.4%
Cc1ccc(S(=O)(=O)Nc2ccccc2-c2nc3ccc([N+](=O)[O-])cc3c(=O)o2)cc1,35.6%,36.2%,22.1%,1.1%,11.8%,45.2%
CC(C)c1ccc(/C=C2\C=Nc3ccccc32)cc1,15.8%,11.7%,28.9%,5.2%,50.7%,20.6%
COC(=O)[C@H]1O[C@H]1c1cccc[n+]1[O-],10.1%,-2.4%,3.9%,-24.6%,9.3%,-0.9%
C[n+]1cc(N)cc2ccccc21,1.65%,-4.9%,-6.75%,3.3%,9.8%,-16.4%
Cc1cccc(N=C/C=C/c2ccccc2)c1C,0.85%,-6.4%,-20.7%,-50.6%,-4.7%,-5.85%
CCOC(=O)c1cnc2cc3c(cc2c1Nc1cccc(C(F)(F)F)c1)OCO3,5.95%,-8.85%,-9.5%,-6.45%,-2.75%,-11.6%
CNC(CCNCCc1ccccc1)CNCCc1ccccc1 (stereo unspecified),44.1%,4.8%,22.8%,3.85%,5.7%,22.2%
CC(=O)C1C(=O)C(=O)N(c2ccccc2N2C(=O)C(=O)C(C(C)=O)C2=O)C1=O (stereo unspecified),18.6%,-2.25%,10.8%,17.8%,-2.35%,25.8%
CC(C)S(=O)(=O)c1s[nH]c(=O)c1-c1ccccc1,-14.9%,-0.1%,12.2%,5.75%,-4.15%,-1.2%
CC1(C)O[C@@H]2C[C@H]3[C@@H]4C[C@H](F)C5=CC(=O)C=C[C@]5(C)[C@@]4(F)[C@@H](O)C[C@]3(C)[C@]2(C(=O)CO)O1,-1.8%,-25.6%,0.25%,-4.75%,-57.8%,-8.35%
CC/C=C\CCCCC,0.4%,-13.7%,-12.6%,0.05%,-10.8%,4.7%
CC1CCC(C(C)C)C(NC(=O)c2cccnc2)C1 (stereo unspecified),8.3%,-7.45%,-2.75%,13.9%,14.4%,8.75%
O=C1CCCc2c(O)ccc(O)c21,5.2%,2.8%,-2.6%,11.4%,8.15%,28.4%
Cc1ccccc1NC(=O)/C=C\C(=O)O,8.9%,-10.3%,-0.7%,10.1%,-14.4%,10.2%
CCOC(=O)CN/N=C(\N)CSS(=O)(=O)O,-5.25%,-17.4%,-2.05%,13.3%,9.65%,3.05%
CN(C)CCN(CCN(C)C)CCN(C)C,6.85%,-21.5%,12.3%,9.45%,25.1%,14.6%
CC(CN(C)C)/C(=N\Nc1ccccc1)c1ccccc1 (stereo unspecified),16.5%,10%,29.2%,1.1%,-7.85%,35.4%
Cc1ccc([N+](=O)[O-])cc1NC(=O)C(=O)Cc1nc2ccc(C(=O)c3ccccc3)cc2[nH]c1=O,-4.7%,-20.7%,-9.05%,11.6%,10.3%,-5.7%

Structure (SMILES),growth inhibition [1],growth inhibition [2],growth inhibition [3],growth inhibition [4],growth inhibition [5],growth inhibition [6]
CN(C)CCCCC(C#N)(c1ccccc1)c1ccccc1,16.3%,18.8%,16.6%,12.7%,26.5%,38.5%
CC(=O)N(C)c1ccc(N=CN(C)C)cc1,-80.3%,-27.5%,-34.3%,-11.8%,2.9%,-27.9%
O=[N+]([O-])c1ccc(C=NCCO)cc1,8.75%,8.55%,3.7%,-1%,9.2%,-5.4%
O=C(Cc1ccccc1)c1ccc(OCC(O)CN2CCN(c3ccccc3)CC2)cc1 (stereo unspecified),97.7% (active),98.1% (active),99.3% (active),93.4% (active),84.1% (active),96.3% (active)
CCN(CC)CCNc1ccccc1,-0.45%,-13%,-8.55%,-48.4%,-4.9%,14.7%
COC(=O)C1=C(O)C(C(=O)OC)[C@@]2(O)[C@@H](C(=O)OC)CC[C@@H]1[C@@H]2C(=O)OC (stereo partly specified),-1.45%,-9.1%,-13.8%,3%,-3.5%,8.95%
CCC(=O)Nc1ncnc2ncn(C(=O)CC)c12,-8.7%,-48.2%,-32.9%,-23.6%,-45.1%,9.65%
Cc1ncc(N)nc1C,-5.25%,-15.8%,-26.5%,-35.5%,-22.6%,-43%
CC(NC(=O)c1ccccc1)c1ccc[nH]1 (stereo unspecified),8.75%,-9.2%,0.05%,-15.2%,-25.6%,-0.15%
O=C1CC2(CCCC2)C(=O)N1c1ccc(O)c(CN2CCCCC2)c1,7.6%,-4.3%,-19.6%,14.7%,6.35%,4.95%
C[C@@H]1OC2(O)[C@H]3CCCN3S(=O)(=O)CCN2C1=O (stereo partly specified),30.5%,-14.8%,-8.05%,16.7%,-11.7%,-1.2%
COc1cc(CCCCC(=O)O)ccc1OC(=O)c1ccccc1,-15.6%,-4.85%,1.85%,2.05%,-6.3%,-5.1%
O=C(O)C(CCS)(c1ccccc1)c1ccccc1,17.2%,-5.7%,0.3%,20.2%,2.15%,2%
O=C1CCCCCC1,9.95%,-8.9%,11.2%,-19.2%,-4.45%,3.4%
COC1=CC(=C(c2ccc(O)c(OC)c2)c2ccc(O)c(OC)c2)C=CC1=O,-2.75%,-6.95%,-2.55%,4.4%,-22.4%,-31.9%
Cc1ccc(NC=O)cc1NC=O,37.6%,-1.4%,9.5%,-27.1%,4.2%,15.9%
O=C1CSCc2sccc21,37%,26.1%,6.55%,-14.4%,17.3%,2.95%
CCN(CC)/[N+]([O-])=N/OCC(C)O (stereo unspecified),18.4%,-3.45%,-3.85%,8.35%,0.55%,-12.5%
NC(=O)[C@H]1CC2CCC1C2 (stereo partly specified),6.75%,-1.75%,3.4%,5%,11.3%,6%
O=C1c2ccccc2C(=O)c2[nH]ncc21,18.4%,13.8%,-3.25%,-61.6%,10.1%,-1.8%
